# Test results from PMC6602471.
# The full ranking holds about 1,300 sequences; the median of “log fluorescence intensity” is about 8.9, and the highest 2% start at about 13. Many of the other results were omitted from the sample, so the highest values are more common in it than they were.
# Target: T1, ELK1 (Homo sapiens, UniProt P19419 1-428)
# T1 sequence: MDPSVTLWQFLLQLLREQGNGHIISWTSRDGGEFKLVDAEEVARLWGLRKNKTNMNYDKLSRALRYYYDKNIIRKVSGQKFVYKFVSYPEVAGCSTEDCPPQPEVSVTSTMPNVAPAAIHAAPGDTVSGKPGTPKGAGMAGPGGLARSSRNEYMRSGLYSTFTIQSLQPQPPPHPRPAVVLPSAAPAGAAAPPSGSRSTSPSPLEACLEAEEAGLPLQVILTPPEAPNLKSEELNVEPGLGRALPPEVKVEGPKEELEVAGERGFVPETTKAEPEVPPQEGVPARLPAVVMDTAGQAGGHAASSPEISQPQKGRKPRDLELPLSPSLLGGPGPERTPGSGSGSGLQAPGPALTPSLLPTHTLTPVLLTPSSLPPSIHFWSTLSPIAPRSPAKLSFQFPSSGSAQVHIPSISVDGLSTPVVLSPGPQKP
# Assay: custom PBM; custom protein-binding microarray; buffer, salt, pH and temperature not stated; high values mean tight binding
# Conditions: dsDNA, one strand shown
row,Sequence,binding signal
1,TAAAGGGAAGATGGTTGTGGTAGTTCCGGGTATTAAGTCTTGATTCGCTTGACGCTGCTG,10.9 log fluorescence intensity
2,GCTGCTGCGGTGCATACCCCACCGGATGTGACTCCGGTCTTGATTCGCTTGACGCTGCTG,10.3 log fluorescence intensity
3,TACTGACTTATATATCCGAATGCACATGAATAGACCGTCTTGATTCGCTTGACGCTGCTG,9.23 log fluorescence intensity
4,CGGAAGTGTCGTAAACGTCGGATATGCGGTTCTTCTGTCTTGATTCGCTTGACGCTGCTG,9.16 log fluorescence intensity
5,CAGTATAGGACTTCTTCCCTGAAGCAATTGATAACCGTCTTGATTCGCTTGACGCTGCTG,8.93 log fluorescence intensity
6,GTAAAAAGGCCCAGGGTAACACCGGAAGTGGGCTTAGTCTTGATTCGCTTGACGCTGCTG,10.9 log fluorescence intensity
7,GGAAAAAGGCCCAGGGTAACACCGGAAGTGGCCTTAGTCTTGATTCGCTTGACGCTGCTG,10.9 log fluorescence intensity
8,CGGAAGTGTCGGAAACGTCGGATATCCGGTTCTTCTGTCTTGATTCGCTTGACGCTGCTG,13.5 log fluorescence intensity
9,GTGCATAGGATCCCATCCAACACACGTGTTAAAATGGTCTTGATTCGCTTGACGCTGCTG,9 log fluorescence intensity
10,GGAAAAAGGCCCAGGGTAACACCGGAATTGGGCTTAGTCTTGATTCGCTTGACGCTGCTG,9.46 log fluorescence intensity
11,CGGAAGTGTCTTAAACGTCGGATATCCGGTTCTTCTGTCTTGATTCGCTTGACGCTGCTG,12.1 log fluorescence intensity
12,CGGAAGTGTCGTAAACGTCGGATATCCGGTTCTTGTGTCTTGATTCGCTTGACGCTGCTG,12.6 log fluorescence intensity
13,CACAATTTTTACAGTAATGTAGCACGCGGAACTCCTGTCTTGATTCGCTTGACGCTGCTG,8.97 log fluorescence intensity
14,GGAAAAAGGCCCAGGGAAACACCGGAAGTGGGCTTAGTCTTGATTCGCTTGACGCTGCTG,11.4 log fluorescence intensity
15,CGGAAGTGTCGTAAACGTCGGATATACGGTTCTTCTGTCTTGATTCGCTTGACGCTGCTG,9.29 log fluorescence intensity
16,TGTCGGGTAAGGGAATGTAGATCACGTGAATGACAAGTCTTGATTCGCTTGACGCTGCTG,8.94 log fluorescence intensity
17,CGGTAGTGTCGTAAACGTCGGATATCCGGTTCTTCTGTCTTGATTCGCTTGACGCTGCTG,12.5 log fluorescence intensity
18,TAAAGGGAAGACGGTCGTGGTAGTTCCGGGTATTAAGTCTTGATTCGCTTGACGCTGCTG,11.3 log fluorescence intensity
19,TAAAGGGAAGGCGGTTGTGGTAGTTCCGGGTATTAAGTCTTGATTCGCTTGACGCTGCTG,11.5 log fluorescence intensity
20,GGAAAAAGGCCCAGGGTTACACCGGAAGTGGGCTTAGTCTTGATTCGCTTGACGCTGCTG,11 log fluorescence intensity
21,GGAAAAAGCCCCAGGGTAACACCGGAAGTGGGCTTAGTCTTGATTCGCTTGACGCTGCTG,10.8 log fluorescence intensity
22,CAGCATAGGACTCCTTCCCTGAAGCAATTGATAACCGTCTTGATTCGCTTGACGCTGCTG,8.92 log fluorescence intensity
23,GGAAAAAGGCCCCGGGTAACACCGGAAGTGGGCTTAGTCTTGATTCGCTTGACGCTGCTG,12.6 log fluorescence intensity
24,CGGAAGTGTCGTAAACGTCTGATATCCGGTTCTTCTGTCTTGATTCGCTTGACGCTGCTG,11.1 log fluorescence intensity

row,Sequence,binding signal
1,TCCGGCTATCAGCTCCACCCACTTCAGGCCTTGTAGGTCTTGATTCGCTTGACGCTGCTG,9.1 log fluorescence intensity
2,CAGCATAGGACTTCTTCCCTGAAGCAGTTGATAACCGTCTTGATTCGCTTGACGCTGCTG,8.98 log fluorescence intensity
3,TGTCGGGTAAGGGAATGTAGATCACGTGAATGAAGAGTCTTGATTCGCTTGACGCTGCTG,9.1 log fluorescence intensity
4,CGGAAGTGTCGTTAACGTCGGATATCCGGTTCTTCTGTCTTGATTCGCTTGACGCTGCTG,12.6 log fluorescence intensity
5,TAAGGGGAAGACGGTTGTGGTAGTTCCGGGTATTAAGTCTTGATTCGCTTGACGCTGCTG,11.3 log fluorescence intensity
6,CTGGGACTTGGCCCAACTCTGCCACGTGGGTCGTTTGTCTTGATTCGCTTGACGCTGCTG,8.95 log fluorescence intensity
7,CGGAAGTGTCGTAAACGTCAGATATCCGGTTCTTCTGTCTTGATTCGCTTGACGCTGCTG,11.2 log fluorescence intensity
8,CGGAAGTGTCGTAAAGGTCGGATATCCGGTTCTTCTGTCTTGATTCGCTTGACGCTGCTG,12.4 log fluorescence intensity
9,CGGAAGTGTCGTAAACGTCGGATATCCGGTCCTTCTGTCTTGATTCGCTTGACGCTGCTG,12.6 log fluorescence intensity
10,CGGAAGTGTCGTGAACGTCGGATATCCGGTTCTTCTGTCTTGATTCGCTTGACGCTGCTG,11.8 log fluorescence intensity
11,TAAAGGGAAGACGGTGGTGGTAGTTCCGGGTATTAAGTCTTGATTCGCTTGACGCTGCTG,11.1 log fluorescence intensity
12,CGGAAGTGTCCTAAACGTCGGATATCCGGTTCTTCTGTCTTGATTCGCTTGACGCTGCTG,12.4 log fluorescence intensity
13,TACTGAGTTATATATGCGAATGCACATGAATAGACCGTCTTGATTCGCTTGACGCTGCTG,8.97 log fluorescence intensity
14,TCCGGCTACAAGCTCCACCCACTTCAGGCCTTGTAGGTCTTGATTCGCTTGACGCTGCTG,8.93 log fluorescence intensity
15,CGGAAGTGTCGTAAACGTCGGATATCCGGTGCTTCTGTCTTGATTCGCTTGACGCTGCTG,12.5 log fluorescence intensity
16,GGAAAGAGGCCCAGGGTAACACCGGAAGTGGGCTTAGTCTTGATTCGCTTGACGCTGCTG,10.8 log fluorescence intensity
17,CAGCATAGGACTTCTTCCCTGAAGCAATTGATACCCGTCTTGATTCGCTTGACGCTGCTG,8.91 log fluorescence intensity
18,CACAATTTGTACAGTAATGTAGCACGCGTAACTCCTGTCTTGATTCGCTTGACGCTGCTG,8.91 log fluorescence intensity
19,GCTGCTGCGGTGCATACCCCACAGGATGTGACCCCGGTCTTGATTCGCTTGACGCTGCTG,9.08 log fluorescence intensity
20,CGGAAGTGTCGTAAAAGTCGGATATCCGGTTCTTCTGTCTTGATTCGCTTGACGCTGCTG,12.5 log fluorescence intensity
21,CGGATGTGTCGTAAACGTCGGATATCCGGTTCTTCTGTCTTGATTCGCTTGACGCTGCTG,12.2 log fluorescence intensity
22,CACAATTTTTACAGTAATTTAGCACGCGTAACTCCTGTCTTGATTCGCTTGACGCTGCTG,8.93 log fluorescence intensity
23,GGAAAAAGGCCCTGGGTAACACCGGAAGTGGGCTTAGTCTTGATTCGCTTGACGCTGCTG,11.1 log fluorescence intensity
